The values below come from PubChem BioAssay.

A short description of assay [1]: Her2 expression decrease, cell viability multiplex – SKBR3 breast tumor cells, AlphaScreen, ATP viability, primary screen (AID 461;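 active means Her2 level under about 52% in both replicate screens, with viability over 70% of control, limit read from the data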;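 on Her2 level: lower value means less Her2 protein in the cells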;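 on viability: percent of carrier control wells set as 100% viability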). Conditions: SKBR3 Her2 protein level, 18-24 h, measured here: SKBR3 viability, ATP luminescence, at 10 µM. On the technique in general: Alpha assays give light when donor and acceptor beads are brought close together.
Assay [2] addresses Receptor tyrosine-protein kinase erbB-2 (Homo sapiens) (UniProt P04626). The description is as above. Conditions: 18-24 h, at 10 µM, stronger effect = lower value.
Assay [3] is described as follows: reduced viability of SK-BR-3 breast cancer cells – cell-based, 24 h, human, pilot screen (AID 572;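 active means viability at or below 10% of carrier control in both of two separate runs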;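 further: compound exposure lasted between 18 and 24 h rather than exactly 24 h; 100% = carrier-treated control wells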). Conditions: SK-BR-3 viability, CellTiter-Glo luminescence, at 10 µM, stronger effect = lower value. On the technique in general: ATP-based viability assays read luminescence as a measure of living cells.
A short description of assay [4]: HUVEC growth inhibition – cell-based, human, primary screen (AID 575;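 active means viability at or below 30% in both replicate assays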;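 further: 100% = median of untreated cell wells with 0.1% DMSO on each plate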). Conditions: HUVEC proliferation, CellTiter-Glo luminescence, 72 h; at 10 µM; stronger effect = lower value.
Assay [5] in a line: H69AR cell proliferation blockers – human, duplicate replicates, primary screen (AID 580;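 active means viability at or under a set limit in both replicates, limit being median viability minus 3 SD, cut at about 48% in these data, passing the limit was not always enough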;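 further: 100% = mean luminescence of untreated wells and 0% = no signal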). Conditions: H69AR lung tumor cells viability, ATP luminescence, 72 h; at 10 µM; stronger effect = lower value.
A short description of assay [6]: MRP1 drug-resistance reversers in H69AR cells – cell-based, doxorubicin co-treatment, pilot screen (AID 601;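 active means viability loss from added drug above about 55%, and viability with drug at most 40%, in both replicates, limit read from the data, passing the limit was not always enough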). Particulars: CellTiter-Glo, 72 h, at 10 µM; for differential viability (reversal): stronger effect = higher value.
A short description of assay [7]: yeast transport mutant growth inhibition pilot in 384-well plates, post-Golgi transport modulator project (AID 636; in the data active means inhibition above about 31%). Particulars: absorbance 615 nm, about 18 h, stronger effect = higher value.
The nature of assay [8]: growth suppression of yeast trafficking mutant, preliminary HTS, modulators of trafficking downstream of Golgi apparatus project, 1536-format plate, OD 615 nm (AID 637; in the data active means inhibition above about 30%). Conditions: yeast transport mutant growth, absorbance 615 nm, 18 h; stronger effect = higher value.
The nature of assay [9]: S. cerevisiae growth inhibition in permissive medium (OD615), pilot counter-assay for S. cerevisiae lifespan shortening project, permissive growth control (AID 705;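 active means growth inhibition above 25% in both replicates, a cutoff set 3 SD above the mean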). Conditions: OD615, 24 h, at 10 µM, stronger effect = higher value.
Assay [10] can be described thus: S. cerevisiae growth inhibition in restrictive medium, OD615, pilot screen, restrictive growth control, yeast lifespan reduction project (AID 706;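 active means growth inhibition above a set limit, 3 SD over mean compound inhibition, in both replicates, cut at about 43% in these data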;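 further: modified DeaD lifespan yeast strain shifted to restrictive glucose medium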). Conditions: OD615, 48 h, at 10 µM, stronger effect = higher value.
Assay [11] in a line: doxorubicin toxicity protection in MRP-1 cells – H69AR cells, CellTiter-Glo, duplicate, MRP-1 activator project, pilot screen (AID 807;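 active means viability increase at or above a cutoff of the median across tested compounds plus 3 SD, cut at about 8.5% in these data, passing the limit was not always enough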;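 further: compound pretreatment 18-22 h then 72 h combined with doxorubicin; 0% = doxorubicin alone and 100% = vehicle without doxorubicin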). Particulars: H69AR viability with doxorubicin, CellTiter-Glo luminescence; at 10 µM; stronger effect = higher value.
The nature of assay [12]: viability of HCT116 without oncogenic beta-catenin – human colon tumor cells, pilot screen (AID 823;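 active means cell viability at or below a set limit in both duplicate runs, the limit being the all-compound median minus 4 SD, cut at about 23% in these data, passing the limit was not always enough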;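 further: 0% = wells killed by 20 µM Hyamine and 100% = untreated DMSO cell wells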). Particulars: HCT116 beta-catenin knockout viability, CellTiter-Glo, 60 h; at 10 µM; stronger effect = lower value.
Assay [13] is described as follows: viability of PTEN-null HCT116 cells – cell-based, HCT116 clonal line, CellTiter-Glo, pilot screen (AID 824).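 Further: 0% = 20 µM Hyamine control and 100% = vehicle cell control.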 Conditions: HCT116 PTEN-deleted viability, 60 h, at 10 µM, stronger effect = lower value.
Assay [14] in a line: RAM pathway blockade in budding yeast – dse1pr::URA3 reporter, 5-FOA selection, pilot screen (AID 869;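 active means inhibition over a set limit, the all-compound mean plus 3 SD, in both replicate runs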;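 further: 0% = DMSO wells with no growth and 100% = 10 µM 1-NA-PP1 with full growth; RAM network block rescues cells from 5-FOA so hits raise OD615 growth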). Particulars: S. cerevisiae dse1pr::URA3 5-FOA growth, OD615, 2 d; at 10 µM; stronger effect = higher value; strain carries analog-sensitive mutant Cbk1 kinase.
Assay [15] is described as follows: RAM signaling pathway blockade in yeast – S. cerevisiae, Pdr1DBD-CYC8 efflux-inhibited sensitized strain, primary screen (AID 1298;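 active means RAM network inhibition above 8.4% in each of two replicates, 3 SD over the compound average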;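 further: 0% = DMSO untreated cells without growth and 100% = 10 µM 1-NA-PP1 full growth; higher means more yeast growth rescued from 5-FOA killing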). Particulars: S. cerevisiae cbk1-as DSE1-URA3 strain, 5-FOA growth OD615, 2 d; at 50 µM; stronger effect = higher value.
Where [16] appears, read: H69AR cells + 2 uM doxorubicin, measured here: viability with 2 uM doxorubicin, stronger effect = lower value.
Where [17] appears, read: H69AR cells, compound alone cytotoxicity.

The structures appear in SMILES notation. Results filed as inconclusive are left out. Calls of active or inactive are those of the source.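 How the source made its calls, unless noted: active means viability at or below 27.92% in each of two runs, the all-compound median minus 4 SD; inconclusive means no clear call, values can overlap the other calls; inactive means the rest.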

By viability is commonly meant a read-out of living cells in per cent, often relative to untreated cells. Broadly, the inhibition is the relative decrease from the control value, in per cent.

Receptor tyrosine-protein kinase erbB-2 (Homo sapiens), sequence (P04626 whole entry, looked up): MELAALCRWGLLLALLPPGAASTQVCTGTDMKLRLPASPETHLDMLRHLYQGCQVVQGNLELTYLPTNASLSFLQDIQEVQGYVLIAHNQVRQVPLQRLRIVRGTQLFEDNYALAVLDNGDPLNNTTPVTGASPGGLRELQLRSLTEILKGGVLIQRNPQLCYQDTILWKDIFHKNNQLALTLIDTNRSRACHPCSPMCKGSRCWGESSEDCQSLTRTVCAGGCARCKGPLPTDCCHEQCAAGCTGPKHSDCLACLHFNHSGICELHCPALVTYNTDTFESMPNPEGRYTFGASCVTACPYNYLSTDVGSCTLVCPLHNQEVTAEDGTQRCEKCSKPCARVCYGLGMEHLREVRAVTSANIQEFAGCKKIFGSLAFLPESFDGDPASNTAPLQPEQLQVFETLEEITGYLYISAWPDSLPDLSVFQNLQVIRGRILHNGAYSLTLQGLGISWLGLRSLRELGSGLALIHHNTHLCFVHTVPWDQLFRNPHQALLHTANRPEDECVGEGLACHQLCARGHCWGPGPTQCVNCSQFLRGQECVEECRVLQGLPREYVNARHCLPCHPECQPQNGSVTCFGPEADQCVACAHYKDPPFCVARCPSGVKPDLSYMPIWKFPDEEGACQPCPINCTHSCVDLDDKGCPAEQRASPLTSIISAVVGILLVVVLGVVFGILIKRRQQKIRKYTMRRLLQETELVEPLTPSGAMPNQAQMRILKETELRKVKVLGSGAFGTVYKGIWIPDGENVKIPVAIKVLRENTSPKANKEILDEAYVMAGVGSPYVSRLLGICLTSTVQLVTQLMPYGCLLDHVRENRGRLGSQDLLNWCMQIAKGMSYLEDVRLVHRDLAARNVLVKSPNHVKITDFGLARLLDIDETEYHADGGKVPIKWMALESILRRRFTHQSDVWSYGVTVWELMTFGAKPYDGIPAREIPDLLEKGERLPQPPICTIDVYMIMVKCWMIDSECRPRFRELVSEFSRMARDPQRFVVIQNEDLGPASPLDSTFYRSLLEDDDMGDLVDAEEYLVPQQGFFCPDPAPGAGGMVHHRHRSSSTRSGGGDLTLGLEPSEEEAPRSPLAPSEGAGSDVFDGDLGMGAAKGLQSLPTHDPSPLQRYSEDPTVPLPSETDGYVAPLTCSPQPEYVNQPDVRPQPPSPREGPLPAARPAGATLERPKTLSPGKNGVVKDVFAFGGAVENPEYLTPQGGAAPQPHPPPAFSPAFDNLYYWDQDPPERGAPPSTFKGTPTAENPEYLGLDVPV

As for `CCCCN(C)Cc1c(O)ccc2c(-c3ccccc3)cc(=O)oc12`, the viability in assay [1] is 89%; in [3], 89% (inactive); in [4] it was 111% (inactive); in [5], 96.7% (inactive); in [6] (setting [16]), 88.6%; in assay [6] (setting [17]), 96.7%. The viability in assay [12] is 91% (inactive); in [13], 93.6% (inactive). Further, the Her2 level in assay [2] was 102% (inactive). Further, the differential viability (reversal) in assay [6] (H69AR cells + 2 uM doxorubicin) is 8.13% (inactive). The inhibition is -2.7% (inactive) in [7], 2.95% (inactive) in assay [8] and 0.605% (inactive) in assay [14]. Also, the growth inhibition is -4.28% (inactive) in assay [9] and 2.96% (inactive) in assay [10]. Besides, the viability increase in [11] is -2.64% (inactive). Also, the RAM network inhibition in assay [15] was 1.89% (inactive).
Turning to `C=CCNC(=O)CSc1nc2sc(C)c(C)c2c(=O)[nH]1`, the viability was 96.5% in [1]; 96.5% (inactive) in assay [3]; 90.1% (inactive) in [4]; 78.2% (inactive) in assay [5]; 85.7% in [6] (setting [16]); 78.2% in assay [6] (setting [17]). The viability was 110% (inactive) in assay [12] and 97.1% (inactive) in assay [13]. In addition, the Her2 level in assay [2] is 95.5% (inactive). Further, in [6] (H69AR cells + 2 uM doxorubicin), the differential viability (reversal) is -7.53% (inactive). The inhibition in assay [7] is -3.33% (inactive); in assay [8] it was 1% (inactive); in assay [14], 3.06% (inactive). Also, the growth inhibition in assay [9] is -10.2% (inactive); in assay [10] it was -4.47% (inactive). The viability increase in assay [11] was -1.02% (inactive). Further, the RAM network inhibition in [15] was 5.1% (inactive).
Take `COc1ccc(OC)c(C2C(C(=O)Nc3ccc(F)cc3)=C(C)Nc3nc(CCCO)nn32)c1` (stereo not drawn): the viability in [1] was 101%; in [3] it was 101% (inactive); in assay [4], 91% (inactive); in assay [5], 101% (inactive); in assay [6] (setting [16]), 95.4%; in assay [6] (setting [17]), 101%. In addition, the viability in [12] is 99.6% (inactive); in assay [13], 99.1% (inactive). Moreover, the Her2 level in assay [2] was 120% (inactive). Moreover, in assay [6] (H69AR cells + 2 uM doxorubicin), the differential viability (reversal) is 5.54% (inactive). The inhibition is 0.13% (inactive) in [7], -0.83% (inactive) in [8] and -1.06% (inactive) in assay [14]. Further, the growth inhibition in assay [9] was -9.55% (inactive); in [10], 7.19% (inactive). Further, in assay [11], the viability increase was -0.62% (inactive). In addition, in assay [15], the RAM network inhibition is -0.42% (inactive).
Take `COc1ccc(CNC(=O)c2nnn(Cc3ccc(OC)cc3)c2N)cc1`: the viability in assay [1] was 89.5%; in [3] it was 89.5% (inactive); in [4], 77.5% (inactive); in assay [5] it was 86.5% (inactive); in assay [6] (setting [16]) it was 88.3%; in assay [6] (setting [17]), 86.5%. Also, the viability in assay [12] was 91% (inactive); in assay [13], 85.4% (inactive). For the same compound, the Her2 level in assay [2] was 101% (inactive). Also, in assay [6] (H69AR cells + 2 uM doxorubicin), the differential viability (reversal) was -1.82% (inactive). Also, the inhibition in assay [7] was -2.69% (inactive); in assay [8], 3.17% (inactive); in assay [14], 1.69% (inactive). Moreover, the growth inhibition in [9] is -3.35% (inactive); in assay [10], -1.51% (inactive). Besides, in [11], the viability increase was -3.08% (inactive). Also, the RAM network inhibition in assay [15] was 2.66% (inactive).
Take `COc1ccc(OCC(=O)N2CC3(C)CC2CC(C)(C)C3)cc1` (stereo not drawn): the viability in assay [1] was 96%; in assay [3], 96% (inactive); in assay [4] it was 108% (inactive); in assay [5], 99.8% (inactive); in assay [6] (setting [16]) it was 82.8%; in assay [6] (setting [17]) it was 99.8%. The viability in [12] is 97.9% (inactive); in assay [13], 92% (inactive). Besides, the Her2 level in [2] is 84% (inactive). Also, the differential viability (reversal) in assay [6] (H69AR cells + 2 uM doxorubicin) is 17% (inactive). Also, the inhibition was -3.2% (inactive) in assay [7], -2.9% (inactive) in [8] and 1.06% (inactive) in assay [14]. The growth inhibition in [9] was -9.87% (inactive); in assay [10] it was -0.89% (inactive). Further, in assay [11], the viability increase was 0.69% (inactive). Further, the RAM network inhibition in [15] is 1.07% (inactive).
As to `COCCN(CCOC)c1ncnc2c1cnn2-c1ccccc1`, the viability was 112% in [1]; 112% (inactive) in [3]; 88.4% (inactive) in assay [4]; 86.6% (inactive) in [5]; 93.5% in assay [6] (setting [16]); 86.6% in assay [6] (setting [17]). The viability in [12] is 107% (inactive); in [13], 98.5% (inactive). Also, the Her2 level in assay [2] is 99% (inactive). The differential viability (reversal) in [6] (H69AR cells + 2 uM doxorubicin) is -6.92% (inactive). Also, the inhibition in assay [7] was -4.8% (inactive); in [8] it was 4.33% (inactive); in assay [14], 0.505% (inactive). Further, the growth inhibition in [9] was -5.8% (inactive); in [10] it was 1.92% (inactive). For the same compound, in [11], the viability increase is 1.43% (inactive). Besides, the RAM network inhibition in assay [15] was 3.39% (inactive).
As for `CCOC(=O)C1=C(C)NC(=O)NC1c1ccc(OCCO)c(OC)c1` (stereo not drawn), the viability in assay [1] was 92.5%; in [3] it was 92.5% (inactive); in assay [4], 96.6% (inactive); in [5], 92.1% (inactive); in assay [6] (setting [16]), 94.1%; in assay [6] (setting [17]), 92.1%. Also, the viability in assay [12] was 102% (inactive); in assay [13] it was 100% (inactive). For the same compound, the Her2 level in assay [2] is 85% (inactive). Also, the differential viability (reversal) in assay [6] (H69AR cells + 2 uM doxorubicin) is -1.96% (inactive). In addition, the inhibition in [7] was -6.08% (inactive); in assay [8] it was -2.3% (inactive); in assay [14], 1.9% (inactive). Also, the values for the growth inhibition in assay [9] and in assay [10] were 1.63% (inactive) and 1.81% (inactive), respectively. Moreover, the viability increase in assay [11] was -1.65% (inactive). Also, in assay [15], the RAM network inhibition was -1.29% (inactive).
Take `COC(=O)Cn1c(CN2CCN(c3ccccc3F)CC2)nc2c1c(=O)n(C)c(=O)n2C`: the viability was 104% in assay [1]; 104% (inactive) in assay [3]; 95.3% (inactive) in [4]; 93.8% (inactive) in [5]; 87.3% in [6] (setting [16]); 93.8% in assay [6] (setting [17]). The viability is 97.4% (inactive) in [12] and 90.1% (inactive) in assay [13]. Also, the Her2 level in assay [2] is 95% (inactive). Further, the differential viability (reversal) in assay [6] (H69AR cells + 2 uM doxorubicin) is 6.45% (inactive). Besides, the inhibition in assay [7] was -3.73% (inactive); in [8] it was 3.33% (inactive); in assay [14] it was 2.47% (inactive). The figures for the growth inhibition in assay [9] and in [10] were -7.25% (inactive) and -1.94% (inactive), respectively. Further, the viability increase in [11] was 0.3% (inactive). Moreover, in assay [15], the RAM network inhibition was 6.25% (inactive).
`CCOC(=O)c1ccccc1NC(=O)CSc1nccn1C`: the viability in [1] is 89%; in assay [3] it was 89% (inactive); in [4], 94% (inactive); in assay [5] it was 108% (inactive); in assay [6] (setting [16]) it was 92.7%; in assay [6] (setting [17]), 108%. Further, the values for the viability in assay [12] and in [13] were 102% (inactive) and 98.2% (inactive), respectively. In assay [2], the Her2 level was 94% (inactive). Moreover, the differential viability (reversal) in assay [6] (H69AR cells + 2 uM doxorubicin) was 15.5% (inactive). Also, the values for the inhibition in [7], in assay [8] and in [14] were 0.91% (inactive), -3.44% (inactive) and 1.55% (inactive), respectively. Besides, the growth inhibition in assay [9] is -4.88% (inactive); in [10], 3.13% (inactive). In addition, the viability increase in assay [11] is -1.73% (inactive). Also, the RAM network inhibition in [15] is 1.28% (inactive).
